ROMK mod = ROMK potassium channel modulators, primary screen, cell-based, thallium flux, MLSMR library | ATP-sensitive inward rectifier potassium channel 1 (Homo sapiens), P48048 | Tet-inducible ROMK, thallium flux fluorescence; actives lie on both sides | B-score at 10 µM | actives 2% (n = 130,000) | AID 1918, 2009;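 active = signal ratio slope over the read window, or its plate-corrected B-score, at least 3 SD from the plate mean, either direction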;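 also: B-score of the F/F0 ratio slope over 7 to 12 s after thallium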
Target sequence (P48048 whole entry, looked up): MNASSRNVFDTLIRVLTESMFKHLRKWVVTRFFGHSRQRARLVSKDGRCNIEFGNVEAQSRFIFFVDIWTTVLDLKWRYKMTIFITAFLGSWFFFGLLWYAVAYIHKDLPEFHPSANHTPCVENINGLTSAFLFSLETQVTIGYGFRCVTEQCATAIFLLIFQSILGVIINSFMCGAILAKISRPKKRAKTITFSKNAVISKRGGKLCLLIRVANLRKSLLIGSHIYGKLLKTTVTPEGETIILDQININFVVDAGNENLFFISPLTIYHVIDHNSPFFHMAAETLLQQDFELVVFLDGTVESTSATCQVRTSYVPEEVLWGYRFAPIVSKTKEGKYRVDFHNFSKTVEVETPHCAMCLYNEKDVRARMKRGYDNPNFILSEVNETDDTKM
Lmaj promast = Leishmania major promastigote growth inhibition, primary screen; Leishmania major promastigotes, resazurin fluorescence viability; inhibition, % at 10 µM; actives 9% (n = 200,000); in the data active = inhibition above about 50%;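 also: promastigotes grown with compound for 44 hours at 28 °C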
INS promoter inh = inhibitors of insulin promoter-driven GFP, primary screen, imaging, TRM-6 cells (human fetal islet line), eGFP reporter, cell count. reporter expression induced with tamoxifen. inhibition, % at 2 µM. actives 0.9% (n = 130,000). AID 1273, 2008;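 active = inhibition above the mean plus 3 SD, with well images judged a real hit on visual review, cut at about 60% in these data, passing the limit was not always enough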
KCC2 mod = KCC2 cotransporter modulators, thallium flux, primary screen, cell-based, HEK293 KCC2, FluoZin-2 fluorescence, MLSMR | B-score of Tl+ flux slope (higher = more flux/activation; lower = inhibition) at 10 µM | AID 1456, 2008 | KCC2 cells, thallium flux FluoZin-2 fluorescence | Solute carrier family 12 member 5 (Homo sapiens), Q9H2X9 | actives 2.2% (n = 190,000);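 active = thallium flux slope and its plate-corrected score both differing from the plate sample mean at a set confidence after two filtering rounds, in either direction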;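 also: slope of fluorescence scaled to starting intensity during 10 to 20 s after thallium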
WT yeast gro inh = growth inhibition of WT strain, primary screen, mitochondrial fusion inhibitor project, WT and mutant strains, chemical genetic. mitochondrial fusion phenotypic screen. inhibition, % at 10 µM. actives 2.1% (n = 190,000). AID 1362, 2008; in the data active = inhibition above about 58%; tested in S. cerevisiae
Insulin prom up = insulin promoter activators in MIN6 cells, imaging, high-content screening, mouse beta cells | actives 0.3% (n = 190,000) | MIN6 insulin promoter-GFP reporter; hits give high values | z-score at 5 µM | AID 1625, 2009;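 active = z-score above 3 at 5 µM with at least 500 cells counted in the well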
Starred values were filed as active, the others as inactive; nt = no result given. Only some compounds are listed: those with a hit (about 12% of all), similar ones and a draw of the others.

SMILES	ROMK mod	Lmaj promast	INS promoter inh	KCC2 mod	WT yeast gro inh	Insulin prom up
Nc1c(C(=O)N/N=C/c2ccc(Cl)cc2)cnn1-c1ccccc1	-1.62	nt	nt	1.03	nt	-0.2
O=C(OCC(=O)N1CCCC1)c1ccccc1OCc1ccccc1	nt	-1.2	-58.3	0.19	7.8	nt
CNC(=S)N1N=C(c2ccc(C)cc2)CC1c1ccc(OC)cc1 (stereo not drawn)	0.0632	96.5*	33.3	-1.41	43.0	-0.63
O=C(CCC(=O)Nc1ccc(Cl)cc1Cl)NNC(=O)[C@@H]1CCCC[C@@H]1C(=O)O	-1.09	-2.0	7.7	nt	9.9	0.69
Cc1c(-c2ccccc2)nc(-c2ccccc2)[nH]c1=O	0.376	25.0	-9.7	0.0581	-8.5	-0.12
CCOC(=O)CCCNC(=O)COc1ccccc1C#N	nt	-9.4	nt	0.446	1.4	0.53
CCOC(=O)N1CCN(S(=O)(=O)c2ccc(C(=O)NNc3nc4c(C)cc(C)cc4s3)cc2)CC1	0.784	88.1*	17.1	-0.633	-11.1	-1.2
COc1ccc2nc(/N=C(\N)NC(=O)C(C)(C)C)nc(C)c2c1	0.0983	50.8*	11.1	0.718	13.4	nt
CCCNS(=O)(=O)c1ccc(CCC(=O)Nc2ccc3c(c2)OCO3)cc1	0.00359	5.3	-31.2	nt	5.5	-0.4
COc1cccc(-c2nnc(NC(=O)c3ccc(Cl)s3)o2)c1	1.94*	54.8*	-148.8	151*	61.8	0.28
Cc1ccc(C(=O)N(Cc2ccc3c(c2)OCO3)Cc2nc3ccccc3c(=O)[nH]2)cc1	0.0729	95.6*	12.5	0.818	16.0	nt
O=C(COC(=O)CC(c1ccccc1)c1ccccc1)Nc1c(F)cccc1F	-0.162	50.1*	3.7	-0.0271	17.5	-0.4
Cc1ccc(Nc2nc(N)nc(CN3CCCCCC3)n2)c(C)c1	nt	5.2	29.7	-1.46	14.4	-1.1
N#Cc1cc2cc3c(cc2nc1SCC(=O)OC1CCCCC1)OCO3	nt	-0.8	32.4	-0.444	-3.6	-0.25
COc1ccc(-c2cc(=O)oc3c(C)c(OC(=O)c4cccs4)ccc23)cc1	-0.346	-3.2	nt	0.383	-26.6	1.07
CCc1ccc(/C=N/NC(=O)c2cc(C3CC3)nc3ccc(Br)cc23)s1	1.05	18.2	35.2	0.94	15.5	-0.82
CCCCCOC(=O)c1c(N)n(CCOC)c2nc3ccccc3nc12	nt	99.9*	-14.3	nt	0.5	1.1
COC(=O)C1=C(C)N(C)C(=S)NC1c1c(OC)ccc2ccccc12 (stereo not drawn)	nt	9.5	nt	0.609	23.9	0.12
CC1(C)C(O)=C(c2nc3ccccc3[nH]2)C(=N)N1c1ccccc1	nt	82.2*	4.7	0.353	25.7	-0.32
O=C(c1cnn2ccccc12)N(Cc1ccco1)C1CCCC1	nt	-0.4	nt	nt	7.1	-0.03
COc1ccc(CCN2C(=O)CC(NNC(=O)c3ccccc3Br)C2=O)cc1OC (stereo not drawn)	-0.114	56.2*	24.3	0.762	14.4	0.74
COCCNc1ccc(-c2nn(C)c(=O)c3ccccc23)cc1[N+](=O)[O-]	nt	nt	nt	-0.13	nt	-0.24
CC(C)=C1C2CCC1C1C(=O)N(CCc3ccccc3)C(=O)C21 (stereo not drawn)	0.074	-7.4	-66.7	-0.702	-5.2	0.08
CC(C)(C)c1cc(-c2nc(N)nc(N)n2)cc(C(C)(C)C)c1	0.0457	44.4	27.3	0.0101	12.8	nt
COc1ccc(C2=NN(C(C#N)c3ccc(OC)c(OC)c3)C(c3ccccc3)C2)cc1 (stereo not drawn)	0.671	100.0*	30.4	0.307	10.8	nt
SMILES	ROMK mod	Lmaj promast	INS promoter inh	KCC2 mod	WT yeast gro inh	Insulin prom up
O=C(NC(=S)N1CCN(c2ccc(F)cc2)CC1)C12CC3CC(CC(C3)C1)C2	0.371	80.1*	-34.5	3.11	18.6	0.1
Cc1ccccc1CSc1nnc(-c2ccncc2)o1	-0.917	-10.3	nt	0.289	-2.6	-0.54
CCOC(=O)C1=NN(C(=O)c2ccc(C)cc2)C(O)(c2ccc(Cl)cc2)C1 (stereo not drawn)	2.76*	-2.5	-28.6	121*	27.7	-0.09
COc1cc(S(=O)(=O)N(Cc2ccco2)C2CCCC2)ccc1-n1cnnn1	nt	70.9*	64.5	0.0338	18.2	0.97
CNc1ccc(Br)cc(C(=O)/C=C/c2ccc(OC)cc2)c1=O	0.344	18.1	14.3	0.358	1.9	0.4
O=C(COc1ccc(Cl)cc1Cl)NNC(=S)Nc1ccc(F)cc1	0.889	-3.1	nt	4.06*	61.7*	0.36
CCCOC(=O)c1c(NC(=O)/C=C/c2cnn(C)c2C)sc(C(=O)OCC)c1C	nt	1.6	-4.0	0.196	56.2	nt
